Assay results as given in PubChem BioAssay AID1456 (Vanderbilt High Throughput Screening Facility, 2008).
About 4,100 (2.2%) of roughly 190,000 compounds were called active. This excerpt belongs to a sample that is enriched for actives. A number with no mark means an inactive call.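 The calls were made as follows: active = thallium flux slope and its plate-corrected score both differing from the plate sample mean at a set confidence after two filtering rounds, in either direction; inactive = the rest.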

These molecules were tested against Solute carrier family 12 member 5 (Homo sapiens) (UniProt Q9H2X9) (assay: modulation of human KCC2 ion transport – cell-based, HEK293 KCC2, FluoZin-2 fluorescence, MLSMR, primary screen (AID 1456;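 also: slope of fluorescence scaled to starting intensity during 10 to 20 s after thallium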)). Details: KCC2 cells, thallium flux FluoZin-2 fluorescence; at 10 µM.
Solute carrier family 12 member 5 (Homo sapiens), sequence (Q9H2X9 whole entry, looked up): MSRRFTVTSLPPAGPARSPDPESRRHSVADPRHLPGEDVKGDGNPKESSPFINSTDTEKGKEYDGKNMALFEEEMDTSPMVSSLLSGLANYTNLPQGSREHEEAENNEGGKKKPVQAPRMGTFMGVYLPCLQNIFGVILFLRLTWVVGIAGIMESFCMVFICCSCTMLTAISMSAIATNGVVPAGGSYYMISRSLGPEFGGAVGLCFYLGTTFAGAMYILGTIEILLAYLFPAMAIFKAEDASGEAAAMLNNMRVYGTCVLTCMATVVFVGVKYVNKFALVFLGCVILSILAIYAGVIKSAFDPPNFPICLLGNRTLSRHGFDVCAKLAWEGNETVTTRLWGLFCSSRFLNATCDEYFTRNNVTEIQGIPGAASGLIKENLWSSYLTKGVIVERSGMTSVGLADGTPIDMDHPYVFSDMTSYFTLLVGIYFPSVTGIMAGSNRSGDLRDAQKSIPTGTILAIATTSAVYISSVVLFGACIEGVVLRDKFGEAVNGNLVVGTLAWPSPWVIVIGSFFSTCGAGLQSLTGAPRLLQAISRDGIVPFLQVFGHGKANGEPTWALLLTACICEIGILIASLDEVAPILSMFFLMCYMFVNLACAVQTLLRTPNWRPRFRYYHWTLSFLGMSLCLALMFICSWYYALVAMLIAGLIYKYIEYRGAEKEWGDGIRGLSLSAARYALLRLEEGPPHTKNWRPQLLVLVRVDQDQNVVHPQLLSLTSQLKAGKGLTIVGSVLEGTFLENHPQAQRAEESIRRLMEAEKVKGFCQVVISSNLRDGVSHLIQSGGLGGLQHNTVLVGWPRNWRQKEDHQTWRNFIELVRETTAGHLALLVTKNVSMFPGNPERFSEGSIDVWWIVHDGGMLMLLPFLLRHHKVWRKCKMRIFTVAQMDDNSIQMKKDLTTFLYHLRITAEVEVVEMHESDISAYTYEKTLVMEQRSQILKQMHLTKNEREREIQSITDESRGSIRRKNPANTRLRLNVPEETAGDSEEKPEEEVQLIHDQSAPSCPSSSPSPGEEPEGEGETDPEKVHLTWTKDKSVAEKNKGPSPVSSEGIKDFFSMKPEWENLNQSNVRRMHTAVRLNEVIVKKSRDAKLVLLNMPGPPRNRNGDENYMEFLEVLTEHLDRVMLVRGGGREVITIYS
For `Cc1c(NC(=O)CSc2nnnn2-c2ccc(C(=O)O)cc2)c(=O)n(-c2ccccc2)n1C`, the B-score of Tl+ flux slope (higher = more flux/activation; lower = inhibition) was 1.95. `N=c1oc2ccccc2cc1C(=O)N/N=C/c1ccccc1` was tested, and the B-score of Tl+ flux slope (higher = more flux/activation; lower = inhibition) was -3.75 (active). `O=C(Nc1ccc(C(=O)O)cc1)/C(=C/c1ccc([N+](=O)[O-])cc1)NC(=O)c1ccccc1` was tested, and the B-score of Tl+ flux slope (higher = more flux/activation; lower = inhibition) was -0.11. With `COCc1cc(=O)oc2cc(NS(=O)(=O)c3ccc(C)cc3)ccc12` the B-score of Tl+ flux slope (higher = more flux/activation; lower = inhibition) was 0.0356. For `O=c1oc2ccccc2cc1-c1cn(-c2ccccc2)c(=S)[nH]1`, the B-score of Tl+ flux slope (higher = more flux/activation; lower = inhibition) was 7.21 (active). `O=C1COc2ccc(C(=O)COC(=O)c3cccnc3Cl)cc2N1` gave a B-score of Tl+ flux slope (higher = more flux/activation; lower = inhibition) of -0.384. Work on `CN(C)S(=O)(=O)c1ccc(Cl)c(NC(=O)COC(=O)CC(NC(N)=O)c2ccc(Cl)cc2)c1` (stereo unspecified) yielded a B-score of Tl+ flux slope (higher = more flux/activation; lower = inhibition) of -0.372. Molecule `CN1CCN(c2ncc3c(n2)CC(c2ccccc2F)CC3=O)CC1` (stereo unspecified) has a B-score of Tl+ flux slope (higher = more flux/activation; lower = inhibition) of -1.12. Molecule `N#CCSc1nc2c(c(=O)n1Cc1ccccc1)C1(CCCC1)Cc1ccccc1-2` has a B-score of Tl+ flux slope (higher = more flux/activation; lower = inhibition) of 1.45. In the case of `COc1ccc(C(=O)NNC(=S)NC(=O)c2ccccc2[N+](=O)[O-])cc1`, the B-score of Tl+ flux slope (higher = more flux/activation; lower = inhibition) is reported as 1.61. `CN(c1ccccc1)S(=O)(=O)c1ccc(Cl)c(C(=O)OCC(=O)NCc2ccco2)c1` was tested, and the B-score of Tl+ flux slope (higher = more flux/activation; lower = inhibition) was -3.28. Molecule `COc1ccc(NC(=O)c2cn(-c3ccccc3)nc2SC)cc1` has a B-score of Tl+ flux slope (higher = more flux/activation; lower = inhibition) of -1.58. For `Cc1ccc(CN2CCN(Cc3ccc4ncccc4c3)CC2CCO)cc1` (stereo unspecified), the B-score of Tl+ flux slope (higher = more flux/activation; lower = inhibition) was -0.182. With `Cc1ccc(S(=O)(=O)NC2(C(F)(F)F)NC(=O)N(CCc3ccccc3)C2=O)cc1` (stereo unspecified) the B-score of Tl+ flux slope (higher = more flux/activation; lower = inhibition) was -0.615. `CCCCn1c(=S)[nH]c2ccccc2c1=O` was tested, and the B-score of Tl+ flux slope (higher = more flux/activation; lower = inhibition) was 92.1 (active). `O=C1c2ccccc2NC(c2ccc(-c3cccc(Cl)c3)o2)N1O` (stereo unspecified) was tested, and the B-score of Tl+ flux slope (higher = more flux/activation; lower = inhibition) was 35 (active). With `O=S(=O)(c1cccc(S(=O)(=O)N2CCC(n3nnc4ccccc43)CC2)c1)N1CCCCC1` the B-score of Tl+ flux slope (higher = more flux/activation; lower = inhibition) was -6.25 (active). With `Cc1cccc(OCCC(=O)Nc2cc(S(=O)(=O)N3CCCCC3)ccc2N2CCOCC2)c1` the B-score of Tl+ flux slope (higher = more flux/activation; lower = inhibition) was 0.115. For `C=CCn1c(SCc2csc(C)n2)nc2scc(-c3ccc(C)o3)c2c1=O`, the B-score of Tl+ flux slope (higher = more flux/activation; lower = inhibition) was 0.11. Molecule `CCOC(=O)C1CCCN(C(=O)C2CCN(c3nnc(-n4cccc4)s3)CC2)C1` (stereo unspecified) has a B-score of Tl+ flux slope (higher = more flux/activation; lower = inhibition) of -0.42. With `CC(=O)Nc1nc2ccccc2n1Cc1ccc(C)cc1` the B-score of Tl+ flux slope (higher = more flux/activation; lower = inhibition) was 0.76. `Cc1ccc(C)c(NC(=S)NNC(=S)Nc2ccc(C(C)C)cc2)c1` was tested, and the B-score of Tl+ flux slope (higher = more flux/activation; lower = inhibition) was 4.26 (active). With `O=C(NNC(=O)C1C2CCC(C2)C1C(=O)O)c1ccc(Cl)cc1` (stereo unspecified) the B-score of Tl+ flux slope (higher = more flux/activation; lower = inhibition) was -1.3. With `O=c1c2ccccc2cnn1Cc1n[nH]c(=S)n1-c1ccccc1F` the B-score of Tl+ flux slope (higher = more flux/activation; lower = inhibition) was 0.755. For `O=C(NCC1CCCO1)c1ccccc1-c1nc(-c2ccccc2Cl)no1` (stereo unspecified), the B-score of Tl+ flux slope (higher = more flux/activation; lower = inhibition) was -1.09. For `O=S(=O)(Nc1n[nH]c(C(F)(F)F)n1)c1ccccc1`, the B-score of Tl+ flux slope (higher = more flux/activation; lower = inhibition) was -2.65.
